According to PubChem BioAssay AID2061321 (National Center for Advancing Translational Sciences (NCATS), 2025):
Inconclusive results are not listed. Calls of active or inactive are those of the source. Calls come from the whole dose curve; as a rule, active = well fitted inhibition curve with a large enough effect; inconclusive = small, poorly fitted or top-dose-only effect; inactive = flat fitted curve, though single readings scatter. Non-standard residues stand in square brackets, D forms with d. Residues, ends and D or L forms follow the SMILES beside them. *: point of attachment. Dolaproine = CO[C@@H]([C@@H]1CCCN1)[C@@H](C)C(=O)O; Dil = CC[C@H](C)[C@H](NC)[C@@H](CC(=O)O)OC; NMe2Val = CC(C)[C@@H](C(=O)*)N(C)C

experiment: Identification of antibody-drug conjugate (ADC) payloads which are substrates of ATP-binding cassette drug efflux transporters: ABCG2-H460 cell line; settings: H460 MX20 (ABCG2) viability, CellTiter-Glo, 48 h
Text: Antibody-drug conjugates (ADCs) feature an antibody recognizing a specific protein joined to a potent toxic payload. Numerous antibody-drug conjugates have received FDA approval; however, clinical resistance arises. Resistance mechanisms include decreased expression or mutation of the antibody target, impaired payload release, or increased expression of ATP-binding cassette (ABC) efflux transporters associated with multidrug resistance. We therefore sought to characterize the interaction of ABC multidrug transporters with ADC payloads. We performed a high-throughput screen with 27 common ADC payloads using cells lines expressing ABC transporters P-glycoprotein (P-gp, encoded by ABCB1) or ABCG2 (encoded by ABCG2). Confirmatory assays were also performed using cells transfected to express P-gp, ABCG2, or MRP1 (encoded by ABCC1). Several commonly used ADC payloads were substrates of P-gp, including calicheamicin gamma1, monomethyl auristatin E, DM1, and DM4. All the pyrrolobenzodiazepines tested - SJG136, SGD-1882, SG2057, and SG3199 - were substrates of P-gp, ABCG2, and MRP1. […] These findings highlight the risk of transporter-mediated resistance with certain ADC payloads and underscore the importance of selecting payloads that evade ABC transporter recognition in future ADC development.
HEK-293 cells were transfected with empty vector (pcDNA) or vector containing the human ABCB1 (MDR-19), ABCG2 (R-5), or ABCC1 gene (MRP1) and were maintained in EMEM with 2 mg/mL G418 added to maintain transporter expression. The HeLa derivative KB-3-1 and the P-gp overexpressing KB-8-5-11 subline were maintained in DMEM; KB-8-5-11 additionally received 100 ng/mL colchicine. H460 parental cells were obtained from the Division of Cancer Treatment and Diagnosis Tumor Repository, National Cancer Institute at Frederick, MD and were cultured in RPMI. The ABCG2 expressing subline H460 MX20 was generated by selecting H460 cells in 20 nM mitoxantrone. Media in all cases was supplemented with 10% FBS and 1% penicillin-streptomycin. We explored 27 common ADC payloads, in two orthogonal, paired cell line sets-a drug selected and transfected set for each transporter--to identify substrates of the ABC transporters P-gp and ABCG2. Compounds were sourced from Levena Biopharma (San Diego, CA), Selleck Chem (Houston, TX), ChemieTek (Indianapolis, IN), or Microsource Discovery Systems (Gaylordsville, CT). Screening was performed as previously described. Briefly, cells were plated at a density of 500 cells/well in 1536 well plates with compounds added using a 1536-head pin tool (Kalypsys, San Diego CA). Cells were incubated with cytotoxic drugs and processed with CellTiter Glo reagent (Promega, Madison, WI) to determine viability after 48 hours. P-gp substrates were identified by comparing compound activity between paired sets of low-expressing (sensitive) and over-expressing (resistant) cell lines.

| Compound | Potency |
| --- | --- |
| CC[C@@]1(O)C(=O)OCc2c1cc1n(c2=O)Cc2cc3ccccc3nc2-1 | 9.5 nM (active) |
| CC[C@H](C)[C@@H]1NC(=O)CNC(=O)[C@H]2Cc3c([nH]c4cc(O)ccc34)S(=O)C[C@H](NC(=O)CNC1=O)C(=O)N[C@@H](CC(N)=O)C(=O)N1C[C@H](O)C[C@H]1C(=O)N[C@@H]([C@@H](C)[C@@H](O)CO)C(=O)N2 (stereo partly specified) | 948 nM (active) |
| CC[C@H](C)[C@@H]([C@@H](CC(=O)N1CCC[C@H]1[C@H](OC)[C@@H](C)C(=O)N[C@H](C)[C@@H](O)c1ccccc1)OC)N(C)C(=O)[C@@H](NC(=O)[C@H](C(C)C)N(C)C)C(C)C | 1.3 nM (active) |
| COc1cccc2c1C(=O)c1c(O)c3c(c(O)c1C2=O)C[C@@](O)(C(=O)CO)CC3OC1CC(N2CCOC(OC)C2)C(O)C(C)O1 (stereo partly specified) | 3 nM (active) |
| COc1cc2cc(C(=O)N3C[C@@H](CCl)c4c3cc(O)c3ccccc43)[nH]c2c(OC)c1OC | 1.1 nM (active) |
| CC[C@H](C)[C@@H]([C@@H](CC(=O)N1CCC[C@H]1[C@H](OC)[C@@H](C)C(=O)N[C@@H](Cc1ccccc1)C(=O)O)OC)N(C)C(=O)[C@@H](NC(=O)[C@H](C(C)C)N(C)C)C(C)C (NMe2Val-V[Dil][Dolaproine]F-OH) | 42.3 nM (active) |
